Test results from PubChem BioAssay (NCATS).
“And” between values parts separate entries of the source, which are not always exact repeats. Equal values may be shown once. A number with no mark means an inactive call. Records with an inconclusive call do not appear. Entries that show only a call come without a potency. The source made the active and inactive calls. Unless noted, calls follow the shape of the dose curve; as a rule, active = well fitted curve in the direction sought with a large enough effect; inconclusive = small, poorly fitted or top-dose-only effect, or another doubt; inactive = no such curve, though single readings can be large; an effect the other way counts as inactive or inconclusive.

How the values were obtained:
[1] = biological target: Mitogen-activated protein kinase 10 (Mus musculus) (UniProt Q61831); test: JNK3 AlphaScreen Assay (AID 530; active = well fitted curve in either direction with a large enough effect, not every such curve was filed as active;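 also: kinase came from lysate of stimulated human HepG2 cells; signal reports phosphorylation of biotinylated GST-cJun 1-79 at Ser73 with 10 µM ATP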)
Method in brief: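 Room-temperature AlphaScreen kinase assay; pre-activated HepG2 lysate as JNK3 source, biotin-GST-cJun(1-79) substrate, 10 uM ATP, compound 15 min preincubation.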

[2] = Cell Viability - N2a (AID 540); details: N2a mouse neuroblastoma cell viability; activity change, negative = cytotoxicity: at 92.2 µM (top of the series); also: nearly all actives have a fitted effect of over 45% in size; also: potency is read from the fitted curve at half-maximal effect
Method in brief: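 First, 1500 N2a cells per well incubate 5 hr at 37 °C; next, compounds are added and incubated 40 hr at 37 °C; finally CellTiter-Glo is added and luminescence read after 20 min, with AC50 derived by Hill modeling.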

[3] = Cell Viability - NIH 3T3 (AID 541); details: NIH 3T3 cell viability, qHTS; activity change, negative = cytotoxicity: at 92.2 µM (top of the series); also: nearly all actives have a fitted effect of over 25% in size; also: potency is read from the fitted curve at half-maximal effect
Method in brief: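 AC50 values reflect concentration-dependent loss of intracellular ATP in NIH 3T3 cells after 40 hr treatment in complete culture medium, quantified by luciferase-based luminescence.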

[4] = Cell Viability - HUV-EC-C (AID 542); also: nearly all actives have a fitted effect of over 35% in size; also: potency is read from the fitted curve at half-maximal effect
Method in brief: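 Decrease in cellular ATP, quantified by luciferase luminescence, reflects toxicity in normal human vascular endothelial HUV-EC-C cells given compound for 40 hr in complete culture medium. Values are AC50s from concentration-response curves.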

[5] = Cell Viability - H-4-II-E (AID 543); also: nearly all actives have a fitted effect of over 35% in size; also: potency is read from the fitted curve at half-maximal effect
Method in brief: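 Here, cytotoxicity is measured in the rat hepatoma line H-4-II-E as loss of intracellular ATP after 40 hr compound treatment, detected by luciferase luminescence.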

[6] = Cell Viability - SH-SY5Y (AID 544); also: nearly all actives have a fitted effect of over 55% in size; also: potency is read from the fitted curve at half-maximal effect
Method in brief: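 Cytotoxicity is scored as a concentration-dependent fall in intracellular ATP in human SH-SY5Y cells treated 40 hr in complete culture medium. Potency is expressed as AC50 from a Hill equation fit.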

[7] = Cell Viability - Renal Proximal Tubule (AID 545); details: renal proximal tubule cells viability; activity change, negative = cytotoxicity: at 91.7 µM (top of the series); also: nearly all actives have a fitted effect of over 40% in size; also: potency is read from the fitted curve at half-maximal effect
Method in brief: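 Rat renal proximal tubule primary cells, 1000/well, exposed to compounds for 40 hr at 37 °C in complete medium; cellular ATP read by CellTiter-Glo luminescence. AC50 from concentration-response fitted with standard Hill equation.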

[8] = Cell Viability - Mesenchymal (AID 546);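 also: cells exposed to compound for 40 hours before reading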; also: potency is read from the fitted curve at half-maximal effect
Method in brief: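 AC50 values reflect the drop in intracellular ATP in a human kidney mesenchymal line derived from normal glomeruli. Treatment lasts 40 hr at 37 °C in complete medium, and the signal comes from CellTiter-Glo luminescence.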

[9] = Cellular Toxicity (caspase-3) HepG2 (AID 654);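 also: cells exposed to compound for 16 hours before reading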
Method in brief: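 qHTS, HepG2, 1500 cells/well, complete medium; cpd 16 h 37 °C; Caspase-Glo 3/7, 20 min RT; lum. Norm: DMSO vs 100 uM tamoxifen; AC50 Hill fit.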

[10] = Cellular Toxicity (caspase-3) Jurkat (AID 655);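 also: cells exposed to compound for 16 h at 37 °C before reading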
Method in brief: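 Jurkat cells (5000/well) in complete medium exposed 16 h at 37 C; caspase-3/7 activity read by Caspase-Glo luminescence after 20 min at room temperature. Normalized to DMSO and 100 uM tamoxifen; AC50 from Hill fits.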

[11] = Cellular Toxicity (caspase-3) HUV-EC-C (AID 656)
Method in brief: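 HUV-EC-C cells (1000/well) in complete medium, compound-treated 16 h at 37 °C; caspase-3/7 activity read by Caspase-Glo 3/7 luminescence. Normalized to DMSO (basal) and 100 uM tamoxifen (100%); AC50 from Hill-equation concentration-response fits.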

[12] = Cellular Toxicity (caspase-3) SHSY5Y (AID 657)
Method in brief: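 SH-SY5Y human neuroblastoma cells, 1500/well, exposed to compound for 16 hours at 37 °C in complete medium. Caspase-3/7 activity read by Caspase-Glo luminescence after 1 hr at room temperature, normalized to DMSO and 10 uM staurosporine; AC50 from Hill fit.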

[13] = Cellular Toxicity (caspase-3) BJ (AID 658); details: Potency: caspase-3 activation
Method in brief: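 Readout: Caspase-Glo 3/7 luminescence increase in BJ cells after 16 hr treatment at 37 °C. Staurosporine and tamoxifen served as positive controls; AC50 values came from Hill modelling of data normalized to DMSO and 10 uM staurosporine.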

[14] = Cellular Toxicity (caspase-3) MRC-5 (AID 659); details: Potency: caspase-3 activation
Method in brief: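 Concentration-dependent caspase 3/7 activation is measured in human normal lung fibroblasts (MRC-5) following 16-hour treatment. AC50 values come from standard Hill-equation modeling of luminescence normalized to DMSO and 10 uM staurosporine.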

[15] = Cellular Toxicity (caspase-3) SK-N-SH (AID 661); details: SK-N-SH caspase-3 activation, qHTS; caspase-3 activation: at 91.7 µM (top of the series), DMSO as zero, staurosporine as full
Method in brief: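 Caspase 3/7 activation is measured as a luminescence increase from aminoluciferin released by substrate cleavage in SK-N-SH cells after 16 hr compound treatment; values are AC50 from concentration-response curves.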

[16] = Cellular Toxicity (caspase-3) H-4-II-E (AID 663);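 also: cells exposed to compound for 16 hr before readout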
Method in brief: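 Apoptosis induction is scored as increased luminescence from caspase 3/7 substrate cleavage in rat hepatoma H-4-II-E cells exposed to compound for 16 hr. Activity is scaled between DMSO and 100 uM tamoxifen.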

[17] = biological target: Glucocorticoid receptor (Homo sapiens) (UniProt P04150); test: GR-GFP Redistribution (AID 450;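 active = compounds whose dose series gives a full or clear partial fitted curve of increased nuclear translocation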; also: potency is read from the fitted curve at half-maximal effect); details: U2OS GR-GFP nuclear translocation, laser cytometry, 2 h
Sequence of Glucocorticoid receptor (Homo sapiens) (P04150 whole entry, looked up, the tested form may be a part): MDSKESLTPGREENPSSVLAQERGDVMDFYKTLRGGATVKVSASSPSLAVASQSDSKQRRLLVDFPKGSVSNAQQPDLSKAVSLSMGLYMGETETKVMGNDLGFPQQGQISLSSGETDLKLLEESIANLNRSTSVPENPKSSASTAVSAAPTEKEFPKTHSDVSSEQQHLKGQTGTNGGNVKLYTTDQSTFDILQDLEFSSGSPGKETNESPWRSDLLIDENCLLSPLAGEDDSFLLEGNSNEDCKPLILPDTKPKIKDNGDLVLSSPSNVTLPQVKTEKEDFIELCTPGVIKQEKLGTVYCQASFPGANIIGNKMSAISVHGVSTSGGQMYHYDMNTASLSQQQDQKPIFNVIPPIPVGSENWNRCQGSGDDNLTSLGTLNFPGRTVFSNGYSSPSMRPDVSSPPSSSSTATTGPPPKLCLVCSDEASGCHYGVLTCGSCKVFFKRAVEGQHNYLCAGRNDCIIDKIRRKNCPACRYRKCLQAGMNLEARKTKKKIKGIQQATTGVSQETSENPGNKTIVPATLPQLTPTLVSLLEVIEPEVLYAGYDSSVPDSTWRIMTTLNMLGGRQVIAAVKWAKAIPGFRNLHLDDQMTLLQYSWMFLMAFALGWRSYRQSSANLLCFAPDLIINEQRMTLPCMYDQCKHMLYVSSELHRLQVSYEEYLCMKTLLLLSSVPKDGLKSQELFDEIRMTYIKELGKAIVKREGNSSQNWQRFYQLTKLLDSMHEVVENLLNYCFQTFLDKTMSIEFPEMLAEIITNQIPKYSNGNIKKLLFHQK

[18] = biological target: Glucocorticoid receptor (Homo sapiens) (UniProt P04150); test: GR-EFC Redistribution (AID 451; calls by dose curve; also: potency is read from the fitted curve at half-maximal effect); details: CHO-K1 GR-EFC translocation, beta-gal luminescence, 2 h
Method in brief: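 Translocation of GR-ED fusion to nuclear EA restores b-gal, read by luminescence after 1 h room-temperature detection. Engineered CHO-K1 biosensor cells, 1,000/well, exposed 2 h at 37 C to titrations up to 46 uM final.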

[19] = biological target: 3',5'-cyclic-AMP phosphodiesterase 4B (Homo sapiens) (UniProt Q07343); test: qHTS Assay for Inhibitors of PDE-IV (AID 607; active = well fitted activation curve with a large enough effect in the main read-out, with a control signal flat, not every such curve was filed as active)
Sequence of 3',5'-cyclic-AMP phosphodiesterase 4B (Homo sapiens) (Q07343 whole entry, looked up): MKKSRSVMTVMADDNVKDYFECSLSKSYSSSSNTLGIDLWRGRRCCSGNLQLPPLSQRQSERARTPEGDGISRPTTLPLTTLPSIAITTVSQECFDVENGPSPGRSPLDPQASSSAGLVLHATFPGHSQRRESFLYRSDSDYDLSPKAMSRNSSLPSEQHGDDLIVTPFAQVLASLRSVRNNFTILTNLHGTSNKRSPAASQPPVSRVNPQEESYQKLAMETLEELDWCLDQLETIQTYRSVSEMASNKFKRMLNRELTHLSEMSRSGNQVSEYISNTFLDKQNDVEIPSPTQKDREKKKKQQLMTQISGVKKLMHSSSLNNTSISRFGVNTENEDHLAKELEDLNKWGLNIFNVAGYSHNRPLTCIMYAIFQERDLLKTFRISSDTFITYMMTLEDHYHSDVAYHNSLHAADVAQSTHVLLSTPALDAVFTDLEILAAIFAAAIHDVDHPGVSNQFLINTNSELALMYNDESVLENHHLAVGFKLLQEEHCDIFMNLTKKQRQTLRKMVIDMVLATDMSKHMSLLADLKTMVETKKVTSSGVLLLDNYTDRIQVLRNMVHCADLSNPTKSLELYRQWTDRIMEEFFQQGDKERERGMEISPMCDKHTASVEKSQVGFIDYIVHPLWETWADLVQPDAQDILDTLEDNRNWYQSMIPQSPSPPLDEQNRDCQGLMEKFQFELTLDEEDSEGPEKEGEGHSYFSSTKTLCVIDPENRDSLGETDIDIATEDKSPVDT
Method in brief: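 Cell-based read-out of cAMP via a modified cyclic nucleotide-gated channel and membrane potential dye (535/590 nm) in HEK293 cells expressing PDE4 endogenously. Compounds tested up to 22.9 uM final; 100 uM RO 20-1724 reference.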

ClC(Cl)(Cl)Cl
outcome [1]: inactive | Potency [2]: inactive | Potency [3]: inactive | Potency [4]: inactive | Potency [5]: inactive | Potency [6]: inactive | Potency [7]: inactive | Potency [8]: inactive | outcome [9]: inactive | Potency [10]: inactive | outcome [11]: inactive | outcome [12]: inactive | Potency [13]: inactive | Potency [14]: inactive | Potency [15]: inactive | outcome [16]: inactive

O=c1c2ccccc2[se]n1-c1ccccc1
Potency [17]: > 46 µM and > 20.6 µM | Potency [18]: > 46 µM and > 20.6 µM | Potency [19]: inactive

CC(C)Nc1ccc(Nc2ccccc2)cc1
activity change, negative = cytotoxicity [2]: -116% (active) | activity change, negative = cytotoxicity [3]: -150% (active) | Potency [4]: 12.6 µM (active) | Potency [5]: 25.1 µM (active) | Potency [6]: 10 µM (active) | outcome [9]: inactive | Potency [10]: inactive | outcome [11]: inactive | outcome [12]: inactive | Potency [13]: inactive | Potency [14]: inactive | Potency [15]: inactive

[Cl-].[Cl-].[Hg+2]
outcome [1]: inactive | Potency [2]: 31.6 µM (active) | Potency [3]: 15.8 µM (active) | Potency [4]: 10 µM (active) | Potency [5]: 20 µM (active) | Potency [6]: 0.158 µM (active) | Potency [7]: 0.316 µM (active) | Potency [8]: 12.6 µM (active) | outcome [9]: inactive | Potency [10]: inactive | outcome [11]: inactive | outcome [12]: inactive | Potency [13]: inactive | Potency [14]: inactive | Potency [15]: inactive | outcome [16]: inactive

CCOC(=O)c1ccccc1C(=O)OCC
outcome [1]: inactive | Potency [2]: inactive | Potency [3]: inactive | Potency [4]: inactive | Potency [5]: inactive | Potency [6]: inactive | Potency [7]: inactive | Potency [8]: inactive | outcome [9]: inactive | Potency [10]: inactive | outcome [11]: inactive | outcome [12]: inactive | Potency [13]: inactive | Potency [14]: inactive | Potency [15]: inactive | outcome [16]: inactive

Clc1ccccc1Cl
outcome [1]: inactive | Potency [2]: inactive | Potency [3]: inactive | Potency [4]: inactive | Potency [5]: inactive | Potency [6]: inactive | Potency [7]: inactive | Potency [8]: inactive | outcome [9]: inactive | Potency [10]: inactive | outcome [11]: inactive | outcome [12]: inactive | Potency [13]: inactive | Potency [14]: inactive | Potency [15]: inactive | outcome [16]: inactive

O=[N+]([O-])c1ccc(F)c([N+](=O)[O-])c1
outcome [1]: inactive | activity change, negative = cytotoxicity [3]: -151% (active) | Potency [4]: inactive | Potency [6]: 25.1 µM (active) | Potency [8]: inactive | outcome [9]: inactive | Potency [10]: inactive | outcome [11]: inactive | outcome [12]: inactive | Potency [13]: inactive | Potency [14]: inactive | Potency [15]: inactive | outcome [16]: inactive

O=P(O)(O)C(Cl)(Cl)P(=O)(O)O
outcome [1]: inactive | Potency [19]: inactive

NC(=O)CI
outcome [1]: inactive | Potency [19]: inactive
